PubChem BioAssay (NCATS)
Results filed as inconclusive are left out. The source made the active and inactive calls. Calls come from the whole dose curve; as a rule, active = well fitted inhibition curve with a large enough effect; inconclusive = small, poorly fitted or top-dose-only effect; inactive = no such curve, though single readings can be large or run the other way.

What follows are compounds tested on Zika virus NS2B-NS3 protease (linked construct) (assay: Primary screen NINDS Rhodamine qHTS for Zika virus inhibitors (AID 1347160; note: nearly all actives have a fitted effect of over 55% in size)). Conditions: purified NS2B-NS3 protease, Rhodamine110 substrate fluorescence; series mostly up to 33.1 µM; activity change, negative = inhibition: at the top concentration.
Procedure, shortened: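 Purified linked NS2B-NS3 protease (NS2B hydrophilic domain joined to NS3 protease by flexible linker), 25 nM in 10 mM Tris-HCl pH 8.0, 0.01% Tween 20. Compounds titrated, 15 min preincubation at room temperature; 1.5 microM Rhodamine110 substrate, FITC fluorescence change over 15 min.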
% is set by controls: 0 for no effect and ±100 for the full control effect.

SMILES | activity change, negative = inhibition | outcome
Cn1c2ccc(NC(=O)c3ccccc3)cc2c(=O)n2nc(C(=O)O)cc12 | -4.91% (inactive) | 
CC(=O)OC1C(CO)OC(O[C@H]2[C@H](OC(=O)[C@]34CCC(C)(C)C[C@H]3C3=CCC5[C@@]6(C)CC[C@H](O[C@@H]7O[C@H](C(=O)O)[C@@H](O)[C@H](O[C@@H]8OC[C@@H](O)[C@H](O)[C@H]8O)[C@H]7O[C@@H]7O[C@H](CO)[C@H](O)[C@H](O)[C@H]7O)[C@@](C)(C=O)C6CC[C@@]5(C)[C@]3(C)C[C@H]4O)O[C@H](C)[C@H](OC3OC(C)C(OC4OCC(O)C(O)C4O)C(O)C3O)[C@@H]2O)C(O)C1O (some centres undefined) | 4.85% [at 10.7 µM] (inactive) | 
CCN1CCN(C(=O)N[C@@H](C(=O)N[C@@H]2C(=O)N3[C@@H]2SC(C)(C)[C@@H]3C(=O)O)c2ccccc2)C(=O)C1=O |  | inactive
CC[C@H](C)[C@H](NC(=O)[C@H](Cc1ccc(O)cc1)NC(=O)[C@@H](N)C(C)C)C(=O)N[C@@H](Cc1cnc[nH]1)C(=O)N1CCC[C@H]1C(=O)N[C@@H](Cc1ccccc1)C(=O)O | 8.38% [at 4.91 µM] (inactive) | 
Cc1ccc2nc(NC(=O)CSc3nc4c(c(=O)n3-c3ccc(F)cc3)SCC4)sc2c1 | 40.1% [at 57.1 µM] (inactive) | 
CC(C)c1ccc2c(c1)C(O)CC1C(C)(C(=O)O)CCCC21C (centres undefined) | 2.47% (inactive) | 
CCC/C=C/C=C/C1CC(O)C(O)C(=O)C1CO (centres undefined) | -28.3% [at 57.1 µM] (inactive) | 
C=C1CC/C=C(/C(=O)O)CCC2C1CC2(C)C (centres undefined) | -26% [at 57.1 µM] (inactive) | 
C[C@H]1[C@H](C)C[C@@H](C(=O)O)C2CC[C@]3(C)C(=CC[C@@H]4[C@@]5(C)CC[C@H](O)C(C)(C)[C@@H]5CC[C@]43C)[C@@H]21 (some centres undefined) | -16.7% [at 57.1 µM] (inactive) | 
C=C(C(=O)O)[C@@H]1CC[C@H](C)[C@@H]2CC(=O)C(C)=C2C1 | 45.1% [at 57.1 µM] (inactive) | 
CC1(CO)CCCC2(C)C3COC(=O)C3=CC(O)C12 (centres undefined) | -3.54% [at 57.1 µM] (inactive) | 
COc1cc(C(O)C2COC(c3ccc(OC4OC(CO)C(O)C(O)C4O)c(OC)c3)C2CO)ccc1O (centres undefined) | -21.2% (inactive) | 
C=C1C(=O)O[C@@H]2/C=C(\C)CC/C=C(\C(=O)O[C@@H]3O[C@H](CO)[C@@H](O)[C@H](O)[C@H]3O)CC[C@@H]12 | -2.5% (inactive) | 
CC(=O)OC1C(O)/C(C)=C\C2C(OC(=O)c3ccccc3)C(C)CC2(OC(C)=O)C(OC(C)=O)C(C)/C=C/C(C)(C)C1OC(C)=O (centres undefined) | -8.29% [at 15.1 µM] (inactive) | 
C=C1CC2C3(C)C(O)CC(=O)C(C)(C)C3C(O)C(OC(C)=O)C2(C)C2C(=O)OC(C)(C(=O)OC)C(=O)C12C (centres undefined) | 29.7% (inactive) | 
CC(C)C1(O)C=C2C(=O)CC3C(C)(C(=O)O)CCCC3(C)C2CC1 (centres undefined) | -1.99% (inactive) | 
C/C=C/C=C/C1=C2C(=O)C3(C)C4C(C(=O)CC(O)/C=C/C)=C(O1)C1(C)C2C2(C)OC1(O)C4(C)OC23O (centres undefined) |  | inactive [at 33.1 µM]
CC1OC(OC2C(OC(=O)[C@]34CCC(C)(C)C[C@H]3C3=CCC5[C@@]6(C)CC[C@H](OC7OC(C(=O)O)C(O)C(O)C7O)C(C)(C)C6CC[C@@]5(C)[C@]3(C)CC4O)OC(CO)C2O)C(O)C(O)C1OC1OCC(O)C(O)C1O (some centres undefined) |  | inactive [at 15.1 µM]
C=C(C(=O)O)[C@H]1C[C@]2(C)C(=O)CC[C@]23O[C@H]1C[C@@H]3C | 29.4% [at 57.1 µM] (inactive) | 
C/C=C(/C)C(=O)O[C@@H]1C[C@@H](OC(=O)/C(C)=C\C)[C@@]2(C)C3C(=O)C=C(C)C2C3C1(C)C | -16.8% (inactive) | 

SMILES | activity change, negative = inhibition | outcome
C/C=C/C=C/C=C/C(=O)O[C@@H]1C=C(CO)[C@](O)(CO)[C@@]2(C)CCCC(C)(C)[C@H]12 | -17% (inactive) | 
C=C(C)C1Cc2c(ccc3c2OCC(c2ccc(O)cc2O)C3)O1 (centres undefined) |  | inactive [at 33.1 µM]
CC[C@@H]1[C@H]2CCCCN3C(=O)C[C@H]([C@@H]4[C@H]1OC(=O)[C@H]4C)[C@@H]23 | -19.1% [at 57.1 µM] (inactive) | 
CC1CC(=O)[C@]2(O)C(C(=O)OCCc3ccc(O)cc3)=CO[C@@H](O[C@@H]3O[C@H](CO)[C@@H](O)[C@H](O)[C@H]3O)[C@H]12 (some centres undefined) |  | inactive [at 33.1 µM]
C=C1C(O)CC2C(C(=O)O)=COC(OC3OC(CO)C(O)C(O)C3OC(=O)/C=C\c3ccc(O)cc3)C12 (centres undefined) |  | inactive [at 33.1 µM]
CC1(C)C2CC[C@]3(C)C(C(=O)C=C4[C@H]5C[C@@](C)(C(=O)O)CC[C@]5(C)CC[C@]43C)[C@@]2(C)CC[C@@H]1O (some centres undefined) | -2.83% (inactive) | 
O=C(/C=C/N1C[C@@H]2C[C@@H]1CN2c1ccccn1)c1ccccc1O | 20.9% [at 57.1 µM] (inactive) | 
COc1cccc(OC)c1-c1nc(C(=O)N[C@@H](CC(C)C)C(=O)O)cn1-c1ccnc2cc(Cl)ccc12 | 0.714% [at 57.1 µM] (inactive) | 
C[C@@H]1O[C@@H](O[C@H]2[C@@H]3C=CO[C@@H](O[C@@H]4O[C@H](CO)[C@@H](O)[C@H](O)[C@H]4O)[C@@H]3[C@@]3(CO)O[C@@H]23)[C@H](O)[C@H](OC(=O)/C=C/c2ccc(O)c(O)c2)[C@H]1O | -16.6% [at 15.1 µM] (inactive) | 
CC1(C)CC[C@]2(C(=O)O[C@@H]3O[C@H](CO)[C@@H](O)[C@H](O)[C@H]3O)[C@H](O)C[C@]3(C)C(=CCC4[C@@]5(C)CC[C@H](O[C@@H]6OC[C@@H](O)[C@H](O)[C@H]6O)[C@@](C)(C(=O)O)C5CC[C@]43C)[C@@H]2C1 (some centres undefined) | 8.57% [at 15.1 µM] (inactive) | 
CC/C=C\C(O)C(O)C1=C(C)C(=O)C2(O1)C(=O)NC(OC)(C(=O)c1ccccc1)C2O (centres undefined) | -25.8% (inactive) | 
C/C=C(\C)C(=O)OC[C@H]1O[C@@H](O[C@H]2[C@@H](O[C@H]3O[C@H](COC(=O)/C(C)=C/C)[C@@H](O)[C@H](O)[C@H]3O[C@@H]3O[C@H](COC(=O)/C(C)=C/C)[C@@H](O)[C@H](OC(=O)/C(C)=C/C)[C@H]3O)O[C@H](COC(=O)/C(C)=C/C)[C@@H](O)[C@@H]2O)[C@H](O)[C@@H](O)[C@@H]1O | 16.9% [at 15.1 µM] (inactive) | 
CC(C)(O)/C=C/C(=O)[C@](C)(O)[C@H]1[C@H](O)C[C@@]2(C)[C@@H]3CC=C4[C@@H](C=C(O[C@@H]5O[C@H](CO)[C@@H](O)[C@H](O)[C@H]5O)C(=O)C4(C)C)[C@]3(C)C(=O)C[C@]12C |  | inactive [at 15.1 µM]
C/C(=C\CCC(C)(C)O)CCO[C@@H]1O[C@H](CO[C@@H]2O[C@@H](C)[C@H](O)[C@@H](O)[C@H]2O)[C@@H](O)[C@H](O)[C@H]1O | -17.6% (inactive) | 
CC1CC(=O)[C@]2(O)C(C(=O)OCCc3ccc(O)c(O)c3)=CO[C@@H](O[C@@H]3O[C@H](CO)[C@@H](O)[C@H](O)[C@H]3O)[C@H]12 (some centres undefined) | 21.5% (inactive) | 
Cc1c(-c2ccc3c(c2)OCO3)oc2ccc(C(O)C(C)O)cc12 (centres undefined) | 0.211% (inactive) | 
CC(=O)/C=C/C1C(C)CC(O[C@@H]2O[C@H](CO)[C@@H](O)[C@H](O)[C@H]2O)CC1(C)C (some centres undefined) | -26.6% (inactive) | 
COC(=O)C1=COC(O[C@@H]2O[C@H](CO)[C@@H](O)[C@H](O)[C@H]2O)/C(=C\COC(=O)/C=C/c2ccccc2)C1CC(=O)OCCc1ccc(O)cc1 (some centres undefined) | 15.8% [at 15.1 µM] (inactive) | 
CC(=O)OCC1=CCC2C(C)(C)CCCC2(C)C12CCC(C)(CC(=O)O)O2 (centres undefined) | -1.23% (inactive) | 
